Compound activity as filed in PubChem.
Vc quorum ag-1 = inducers of Vibrio cholerae quorum light production without autoinducers; V. cholerae BH1578 lux reporter, luminescence, 6 h; activation, % at 18.7 µM; 350,000 tested, 0.16% active; AID 588436; in the data active = activation mostly above about 9.7%, no sharp cut-off
Y pestis TopoI = blocks Yersinia pestis topoisomerase I activity. Y. pestis Topo-I cleavage product accumulation, plate reader. activity, % at 10 µM. 360,000 tested, 0.064% active. AID 504884; in the data active = activity above about 50%, passing the limit was not always enough
Mtb hypoxia inh = inhibitors of hypoxia-regulated fluorescent reporter in Mycobacterium tuberculosis; 300,000 tested, 0.1% active; M. tuberculosis hypoxia-regulated fluorescent reporter, fluorescence; fluorescence inhibition, % (concentration not given with the values); in the data active = fluorescence inhibition mostly above about 23%, no sharp cut-off; inactive = mostly below about 17%
Vc quorum ag-2 = induces V. cholerae light production without autoinducers | 620 tested, under 10 active | AID 602243 | activation, % at 50 µM | V. cholerae BH1578 lux reporter, luminescence, 6 h | shares compounds with Vc quorum ag-1; call rule not given here
HeLa tox = kills HeLa cells within 24 hours; activity change, negative = cytotoxicity, % at 35 µM; AID 624140; HeLa viability, CellTiter-Glo ATP luminescence; 25 tested, under 10 active; shares compounds with Vc quorum ag-1;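 active = signal drop with fitted half-maximal concentration at or below twice the highest valid dose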
Numbers without * were called inactive; i = inactive; nt = no result shown. Sampled rows, rich in hits. Any-hit rate of the full collection: about 0.29%.

SMILES	Vc quorum ag-1	Y pestis TopoI	Mtb hypoxia inh	Vc quorum ag-2	others
O=C(Nc1cccc(O)c1)c1ccc(Br)cc1	0	-11	9	nt
CCOc1ccc(C(O)=C2C(=O)C(=O)N(CCOCCO)C2c2cccnc2)cc1 (configuration not stated)	nt	nt	-3	nt
CSc1nc(C)cc(OCC(=O)N2CCOCC2)n1	32*	2	nt	0
CC(NC(=O)CN1CCN(c2ccccc2F)CC1)c1ccccc1 (configuration not stated)	27	-1	-1	1
COC(=O)[C@]1(CC(C)C)NC(c2ccc(-c3ccc(OC)cc3)cc2)C2C(=O)N(C)C(=O)C21 (some centres not stated)	nt	nt	5	nt
COc1ccc(C(=O)Nc2sc3c(c2C#N)CCN(C(C)=O)C3)cc1	i	-2	8	nt
COc1ccc(C2C(C(=O)c3cccs3)=C(O)C(=O)N2CCN2CCOCC2)c(OC)c1 (configuration not stated)	-1	-7	-5	nt
COc1cccc(C=NNC(=O)CCc2c(C)n[nH]c2C)c1	nt	nt	6	nt
CCOC(=O)C(NC(=O)CCC(=O)Nc1ccc(S(N)(=O)=O)cc1)C(O)c1ccccc1 (configuration not stated)	6	nt	12	nt
NC(=O)c1cc(Br)cc(C2CCCCC2)c1O	nt	4	-7	i
COc1ccc(-c2oc(=O)c3cc(OC)c(OC)cc3c2C#C[C@]2(O)CCC3C4CCc5cc(OC)ccc5C4CC[C@@]32C)cc1 (some centres not stated)	nt	nt	5	nt
Cc1ccc(S(=O)(=O)N2CCOCC2)cc1C(=O)OCC(=O)NCc1ccccc1	i	7	-1	nt
O=C1C(=O)N(Cc2ccco2)C(c2cccc(Cl)c2)/C1=C(\O)c1ccc2c(c1)OCCO2 (configuration not stated)	12	0	23	0
O=C(Cc1ccc2c(c1)CCCC2)Nc1ccccc1Br	427*	20	3	28
Cc1ccccc1-c1cccc([C@@H]2C[C@H]3[C@H](CON3C)CN2S(=O)(=O)c2ccccc2C)c1	1	37	nt	nt
Cc1ccccc1C(=O)Nc1cccc(N)c1	48*	4	nt	3
COc1ccc(/C=C/C(=O)OCC(=O)NCCCc2ccccc2)cc1OC	0	9	6	nt
COc1ccccc1NC(=O)COC(=O)c1cc2c(s1)CCC2	nt	5	2	i	HeLa tox=4
O=C(NN=Cc1cc([N+](=O)[O-])ccc1O)Nc1ccccc1	nt	nt	7	nt
CCOc1cc(C=NNC(N)=O)cc(Br)c1OC(C)C	nt	nt	8	nt
O=C1CC(C(=O)O)S/C(=N\N=Cc2ccc(Br)cc2)N1 (configuration not stated)	nt	nt	4	nt
Cc1nnc(SCC(=O)N2c3ccccc3C(C)(c3ccccc3)CC2(C)C)s1 (configuration not stated)	0	59*	8	nt
COC(=O)c1nnn(-c2nonc2N)c1CSc1nc2ccccc2s1	25*	14	nt	0
COc1ccc(CNC(=O)[C@H](C)NC(=O)C2CCN(C(=O)[C@H](CCSC)NC(=O)OC(C)(C)C)CC2)cc1	-1	11	nt	nt
COC(=O)NN=Cc1cccc(OCCSc2ccc(Cl)cc2)c1	nt	nt	2	nt
SMILES	Vc quorum ag-1	Y pestis TopoI	Mtb hypoxia inh	Vc quorum ag-2	others
CCc1ccc(N2CC(C(=O)N(CC)CC(=O)Nc3c(F)cccc3F)CC2=O)cc1 (configuration not stated)	1	-11	nt	nt
CCCNC(=O)Cc1ccsc1	12	-8	-2	0
OCCN1CCN(CC(O)COc2ccc(Cl)cc2)CC1 (configuration not stated)	17*	2	8	0
CCc1ccc2c(c1)c1nnc(NN)nc1n2CC	135*	-1	2	106
CCC(CCC(=O)Nc1cccc(C(=O)O)c1)C(=O)O (configuration not stated)	17*	3	2	1
CCn1c(SCC(=O)OC2CCCCC2)nnc1-c1ccncc1	17*	10	2	0
Cc1ccc(NC(=O)Cn2cc3c(n2)CCC(C)C3)cc1 (configuration not stated)	0	5	nt	nt
COc1ccc(C(=O)Nc2cccc([N+](=O)[O-])c2)cc1Br	1	-4	nt	nt
O=C(COc1ccc2ccccc2c1)N1CCN(c2ccccc2)CC1	-1	2	11	nt
CCCS(=O)(=O)N1CCCC(C(=O)NCc2ccc(C)cc2)C1 (configuration not stated)	12	2	5	0
O=C(Nc1nc(-c2cccs2)cs1)c1ccc([N+](=O)[O-])o1	0	-11	24	nt
Cc1noc(C)c1NC(=O)Nc1cccc2c1OC(CN(C)C(=O)Nc1ccccc1)C(C)CN(C(C)CO)C2=O (configuration not stated)	nt	nt	7	nt
COc1ccc2c(OC)cc(=O)n(C)c2c1	0	-1	3	nt
CCSC(C)CC1CC(=NO)c2c(CC)noc2C1 (configuration not stated)	nt	nt	12	nt
CN(C)CCOc1nc(-c2ccccc2)nc2c1oc1ccccc12	nt	-7	41*	nt
COc1ccc(-c2nc(-c3ccccc3)c(-c3cc([N+](=O)[O-])ccc3C)[nH]2)cc1O	-3	-14	24	nt
Brc1ccc(-c2ccc(/C=N/Nc3nc4ccccc4[nH]3)o2)cc1	i	-28	nt	nt
COc1ccccc1NS(=O)(=O)c1cccc(C(=O)NN=Cc2ccc(N3CCOCC3)cc2)c1	nt	nt	5	nt
Cc1cc(NC(=O)c2cc(C3CC3)on2)no1	i	8	9	nt
CCCC(CCC)C(=O)OC1CC2CCC(C1)[N+]2(C)C (configuration not stated)	nt	nt	0	nt
COc1cccc(CN(C)C(=O)CSCC(=O)Nc2cc(C)on2)c1OC	-1	0	3	nt
O=C(c1cccc(S(=O)(=O)N2CCc3ccccc32)c1)N1CCc2ccccc2C1	-3	18	9	nt
O=C(Oc1nsnc1N1CCOCC1)N1CCCC1	0	-7	nt	nt
CCC(=NNC(=O)CNC(=O)/C=C/c1ccco1)c1ccccc1	nt	nt	0	nt
CCCCn1c(=O)c(C(=O)NC(C)c2ccccc2)c(O)c2ccccc21 (configuration not stated)	i	5	-6	nt
SMILES	Vc quorum ag-1	Y pestis TopoI	Mtb hypoxia inh	Vc quorum ag-2	others
COCCNS(=O)(=O)c1cc(OC)c(C)cc1C	i	0	5	nt
CCCCN(CCCNC(=O)C1CCCN(S(=O)(=O)CCC)C1)Cc1ccccc1 (configuration not stated)	-1	6	1	nt
Cc1[nH]c2ccccc2c1C=NNc1ccccc1[N+](=O)[O-]	nt	nt	8	nt
CCOC(=O)C(=NNc1ccccc1)N1CCCc2ccccc21	nt	nt	8	nt
O=C(NCCC(=O)N1CCN(c2ccc(F)cc2)CC1)c1ccco1	12	0	-1	100
CN(CC(=O)Nc1ccccc1Br)C(=O)c1n[nH]c2ccccc12	-2	1	-10	nt
CCN1C(=O)C(=c2oc(=C3C=Cc4ccccc4N3CC)c(=O)n2CC)SC1=S	nt	nt	10	nt
CN(CC(=O)Nc1c(Cl)cccc1Cl)C(=O)c1n[nH]c2ccccc12	19	-3	1	0
CSCCC(NC(=O)c1ccccc1Br)C(=O)NNC(=O)c1ccco1 (configuration not stated)	0	-1	-2	nt
COc1ccc2nc(Nc3nc(CSc4nnc(C)s4)cc(=O)[nH]3)nc(C)c2c1	nt	nt	10	nt
Cc1ccc(S(=O)(=O)NN=Cc2ccc([N+](=O)[O-])o2)cc1C	nt	nt	11	nt
